Molecules are shown by their SMILES. Activity calls are given as the source filed them. The calls were made as follows: active = hit-call score of the fitted dose curve at least 0.9, where 1 is the maximum; inactive = score below 0.9.

A short description of this experiment: ATG_BRE_CIS: Attagene CIS-FACTORIAL HepG2 Assay for human Bone Morphogenetic Protein (BMP) Response Element (BRE) (AID 2282933). Conditions: HepG2 BMP response element reporter, Attagene transcription factor profiling; actives raise or lower the signal. In outline: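 Endogenous transcription factor activity at a BMP response element was monitored in transfected HepG2 cells 24 h after dosing. Fluorescent RT-PCR products were resolved by capillary electrophoresis, and activity was fitted in both directions versus DMSO.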
With `CCc1c(Br)c(Br)c(Br)c(Br)c1Br`, the call was inactive.
In the case of `O=C(CC(=O)C(F)(F)C(F)(F)F)C(F)(F)F` it was “inactive”; in that of `CCC(=O)OCCc1ccccc1`, “inactive”; in that of `FC(F)(F)C(F)(F)C(F)(F)C(F)(F)C(F)(F)C(F)(F)CCS`, “inactive”.
Take `O=C(O)C(F)(OC(F)(F)C(F)(OC(F)(F)C(F)(F)C(F)(F)F)C(F)(F)F)C(F)(F)F` (stereo not drawn): the outcome was inactive.
For the compound `Cc1cc(C)cc(O)c1`, the call was inactive.
In the case of `CN(C)Cc1ccccc1O` it was “inactive”; in that of `CC(CCl)OP(=O)(OC(C)CCl)OC(C)CCl` (stereo not drawn), “inactive”; in that of `Cc1cccc(N(C)C)c1`, “inactive”.
With `Cc1ccc(S(=O)(=O)OCC(F)(F)C(F)(F)C(F)(F)C(F)(F)C(F)(F)C(F)F)cc1` the entry was “inactive”; with `C=CC(=O)OCC(F)(F)C(F)(F)C(F)(F)C(F)(F)COC(=O)C=C`, “inactive”; with `CCCCCC=O`, “inactive”.
In the case of `O=C(O)C(F)(F)C(F)(F)C(F)(F)C(F)(F)F` it was “inactive”.
For the compound `FC(F)(I)C(F)(F)C(F)(F)C(F)(F)I`, the call was inactive.
As to `O=C(OCCOCCOCCOC(=O)c1ccccc1)c1ccccc1`, the compound was called inactive.
With `CC(C)=CCCC(C)CCOC(=O)C(C)C` (stereo not drawn) the entry was “inactive”; with `CCCCOCCOCCOC(=O)CCCCC(=O)OCCOCCOCCCC`, “inactive”; with `CC(Cc1ccc(O)c(O)c1)C(C)Cc1ccc(O)c(O)c1` (stereo not drawn), “inactive”.
In the case of `c1ccc(B(c2ccccc2)c2ccccc2)cc1` it was “inactive”; in that of `COC(=O)C1CCC(C(=O)OC)CC1` (stereo not drawn), “inactive”; in that of `O=S(=O)(O)c1ccc2ccccc2c1`, “inactive”.
On to `FC(F)(F)C(F)(F)CNCC(F)(F)C(F)(F)F`, for which the compound was called inactive.
Take `C=CC(=O)OCC(F)(F)C(F)(F)C(F)(F)C(F)(F)C(F)(F)C(F)(F)C(F)(F)F`: the compound was classed as inactive.
